From PMC4336329 (PLoS ONE, 2015)
Screen size: about 310,000 compounds; about 14,000 (4.5%) showed an effect of 50% or more. Effects have a minus sign here. For the sample, strong results were picked, then their nearest neighbours and some compounds at random.

Target: human ether-à-go-go-related gene (hERG) potassium channel (human, UniProt Q12809)
Test: primary screen, population patch clamp on CHO cells stably expressing hERG; higher = less effect of the substance
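Note: peak tail current of the secondary pulse compared with the same well before compound.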

human ether-à-go-go-related gene (hERG) potassium channel, sequence (Q12809 whole entry, looked up): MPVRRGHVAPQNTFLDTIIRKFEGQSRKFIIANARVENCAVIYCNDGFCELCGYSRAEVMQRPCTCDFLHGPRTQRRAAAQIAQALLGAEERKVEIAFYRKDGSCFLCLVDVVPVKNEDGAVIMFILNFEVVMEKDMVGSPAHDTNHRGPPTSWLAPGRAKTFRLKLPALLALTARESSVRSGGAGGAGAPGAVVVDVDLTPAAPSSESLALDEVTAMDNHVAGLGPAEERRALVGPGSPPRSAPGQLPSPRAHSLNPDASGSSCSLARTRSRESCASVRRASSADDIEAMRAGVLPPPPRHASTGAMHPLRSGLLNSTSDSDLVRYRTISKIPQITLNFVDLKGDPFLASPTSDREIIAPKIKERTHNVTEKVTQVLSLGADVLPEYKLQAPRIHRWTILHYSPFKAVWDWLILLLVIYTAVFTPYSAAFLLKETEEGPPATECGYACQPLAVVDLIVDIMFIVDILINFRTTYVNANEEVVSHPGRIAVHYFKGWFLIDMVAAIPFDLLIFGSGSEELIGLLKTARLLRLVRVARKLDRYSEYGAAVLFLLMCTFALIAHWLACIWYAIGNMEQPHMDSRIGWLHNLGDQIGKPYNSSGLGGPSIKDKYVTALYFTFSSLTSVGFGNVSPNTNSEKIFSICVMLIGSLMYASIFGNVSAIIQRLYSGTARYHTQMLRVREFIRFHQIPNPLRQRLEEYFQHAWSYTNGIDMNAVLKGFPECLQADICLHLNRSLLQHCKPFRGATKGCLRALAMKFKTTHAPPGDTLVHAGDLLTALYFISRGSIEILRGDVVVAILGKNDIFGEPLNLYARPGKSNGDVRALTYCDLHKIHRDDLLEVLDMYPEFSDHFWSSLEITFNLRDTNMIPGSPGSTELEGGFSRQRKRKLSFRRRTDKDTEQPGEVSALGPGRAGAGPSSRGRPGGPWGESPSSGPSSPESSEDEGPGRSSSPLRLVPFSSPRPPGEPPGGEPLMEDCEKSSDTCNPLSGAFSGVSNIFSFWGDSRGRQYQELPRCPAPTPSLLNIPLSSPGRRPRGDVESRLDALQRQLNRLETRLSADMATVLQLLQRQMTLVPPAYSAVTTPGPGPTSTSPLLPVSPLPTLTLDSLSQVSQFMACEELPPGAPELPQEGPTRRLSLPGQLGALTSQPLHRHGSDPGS

| Structure (SMILES) | hERG current change (%, negative = inhibition) at 10uM |
| --- | --- |
| Cc1ccccc1-c1cc(C(=O)NCc2ccco2)n(CC2CC(c3cccnc3)=NO2)n1 (stereo not shown) | -15.6% |
| N#CC(=C1SC=CS1)c1nc(-c2ccccc2)cs1 | 9.47% |
| CSCCC(=O)N1CCCC(CO)(CCCc2ccccc2)C1 (stereo not shown) | -8.88% |
| Cc1cccc(C)c1NC(=O)CN(C)CC(=O)Nc1ccccc1Oc1ccccc1 | 11.3% |
| O=C(NCC(c1ccco1)N1CCCCC1)c1cccc(S(=O)(=O)Nc2ccccc2Cl)c1 (stereo not shown) | -2.33% |
| NS(=O)(=O)c1ccc(NC(=O)CN2CCCc3ccccc32)cc1 | -5.73% |
| O=C(NCc1ccccc1F)C1CC(=O)N(c2ccc3c(c2)OCCO3)C1 (stereo not shown) | -2.83% |
| CC(=O)Nc1ccc(-c2csc(NC(=O)C3CCN(S(=O)(=O)c4cccs4)CC3)n2)cc1 | -2.9% |
| CC(C)[C@H](NC(N)=O)C(=O)NCCc1ccc(Cl)cc1Cl | -27% |
| COc1cccc(OCCCN2CCCCC2)c1 | -16.2% |
| O=C(c1cccc(S(=O)(=O)N2CCOCC2)c1)N(Cc1ccc(F)cc1)Cc1ccco1 | -88.4% |
| Cn1c(-c2ccc(F)cc2)cnc1NCc1ccccc1F.O=C(O)C(=O)O | -27.3% |
| CCc1ccc(N(C(=O)c2csnn2)C(C(=O)NC2CCCC2)c2cccnc2)cc1 (stereo not shown) | -24.9% |
| CCN(C(=O)c1ccc(S(=O)(=O)N2CCC(C)CC2)cc1)C1CCS(=O)(=O)C1 (stereo not shown) | 7.87% |
| Cc1ccc(OC2CCN(C(=O)C3CCC(=O)N(C4CC4)C3)CC2)cc1 (stereo not shown) | -15.8% |
| CCOc1ccc(CN2CCN(S(=O)(=O)c3ccc(NC(C)=O)cc3)CC2)cc1.O=C(O)C(=O)O | -50.4% |
| CC(=O)Nc1ccc2c(c1)CCc1ccccc1-2 | 15.1% |
| COc1ccc(CCN(C)CC(=O)Nc2c(C)cc(C)cc2C)cc1OC.Cl | 4.26% |
| CCCN(CCC)CCCNC(=O)c1cc2cc3ccc(Cl)cc3nc2o1 | -61% |
| O=C(CCc1nnc2ccc(NCc3ccco3)nn12)N1CCN(c2ccccc2)CC1 | -56.3% |
| O=C(CNC(=S)N(CCCN1CCOCC1)Cc1cccs1)NC1CCCCC1 | -31.2% |
| O=C1N/C(=N/S(=O)(=O)c2ccccc2)S/C1=C/c1cccnc1 | 1.74% |
| NC(=O)c1coc(-c2ccccc2)n1 | 12.9% |
| COc1ccc(NS(=O)(=O)c2ccc(N3CCOCC3)c(NC(=O)c3ccccc3Br)c2)cc1 | -11.2% |
| COc1ccc(NCc2nn(CC(=O)c3ccc(Br)cc3)c3[n+]2CCCCC3)cc1.[Br-] | 10.1% |
| Cc1ccc(/C=N/NC(=S)NCCc2ccccc2)s1 | 27.9% |
| CC(Sc1ccc(Cl)cc1)C(=O)Nc1ccc(S(=O)(=O)N2CCOCC2)cc1 (stereo not shown) | -22.7% |
| CN1CCN(c2ccc([N+](=O)[O-])c(NCc3ccco3)c2)CC1 | -51.9% |

| Structure (SMILES) | hERG current change (%, negative = inhibition) at 10uM |
| --- | --- |
| COc1cc(OC)cc(C(=O)NCc2cc(C)nc3ccccc23)c1 | -2.16% |
| COC(=O)CN(C)C(=O)CC1C(=O)NCCN1CC(C)(C)C (stereo not shown) | 22.8% |
| CC1CCCN(CCC(=O)Nc2ccc(F)c(F)c2)C1 (stereo not shown) | -30.1% |
| O=C1C(c2ccc(F)cc2)N(C2CCCCC2)C(=O)CN1C1CCCC1 (stereo not shown) | -34.1% |
| O=C(NCC1CCN(c2ccc(S(=O)(=O)N3CCOCC3)cc2)CC1)c1cccc(Cl)c1 | -12.4% |
| COc1ccc(NS(=O)(=O)c2cccc(C(=O)NCC(c3ccco3)N3CCCC3)c2)cc1 (stereo not shown) | -36.8% |
| O=C(c1cccs1)N1CCC(C(=O)N2CCN(Cc3ccc4c(c3)OCO4)CC2)CC1 | -59.9% |
| COc1cc2cc(CN(CCc3ccccc3C)C(=S)NCCCN3CCOCC3)c(=O)[nH]c2cc1OC | -38.4% |
| COc1cc2cc(CN(CCc3cccc(C)c3)C(=S)NCCCN3CCOCC3)c(=O)[nH]c2cc1OC | -66.9% |
| Cc1cc(C)nc(/N=C(\N)N(Cc2ccccc2)Cc2ccccc2)n1 | -70.6% |
| O=C(COc1ccc(Cl)cc1Cl)NCc1ccco1 | 0.837% |
| Cc1nc(Br)c(Br)c(C)c1Br | 14.4% |
| Cc1cccc(C)c1OCCN1CCOCC1.O=C(O)C(=O)O | -0.56% |
| CC1CCN(CC(=O)Nc2ccccc2-c2ccccc2)CC1 | -25.1% |
| S=C(NCc1ccc(Cl)c(Cl)c1)Nc1ccc2c(c1)OCO2 | -6.19% |
| COc1ccccc1NC(=O)C1=C(C)Nc2nnnn2C1c1ccncc1 (stereo not shown) | -12.4% |
| Cc1nc2ccc(-c3nc4ccccc4[nH]3)cc2[nH]1 | 7.78% |
| O=C(CCc1nnc2ccc(NCc3ccco3)nn12)N1CCN(c2ccccc2F)CC1 | -20.5% |
| O=[N+]([O-])c1ccc(-c2c(-c3ccccc3)ncc3cc(F)ccc23)cc1 | 1.58% |
| Cc1ccc(S(=O)(=O)Nc2c(C)n(C)n(-c3ccccc3)c2=O)c(C)c1 | 9.47% |
| CCN(CC)C(=O)CSc1nnc([C@H](CCSC)NC(=O)OC(C)(C)C)o1 | -8.26% |
| O=C(COc1ccc(Cl)cc1)NNC(=O)CSc1nncs1 | 8.43% |
| CC(/C=N/NC(=O)Cn1cnc2c1c(=O)n(C)c(=O)n2C)=C\c1ccco1 | -10.2% |
| Cc1ccc(-n2cc3c(=O)n(C)c(=O)n(C)c3c2)cc1C | -6.21% |
| CCCN(CCO)Cc1cccc(Br)c1 | -0.752% |
| COc1cc(NS(=O)(=O)c2ccc(NC(=S)NC(=O)c3sc4ccccc4c3Cl)cc2)ncn1 | 16.3% |
| Cc1ccc(-n2nc3c(=O)n(CCCC(=O)NCc4ccc(Cl)cc4)nc(C)c3c2C)cc1 | 4.82% |
